Inconclusive results are not listed. Active and inactive are the calls of the source. The limit is not given here; nearly all actives have IC50 up to about 30 µM.
assay: SU-DIPG-XXV glioma cell viability, MIPE5.0 library, qHTS (AID 1347068);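 as to IC50: cells exposed to compound for 48 hours before viability readout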

Row | Structure (SMILES) | IC50 | outcome
1 | CCc1cc(C(N)=O)ccc1-n1nc(C(C)C)c2c(-n3cnc(-c4cnn(C)c4)c3)ccnc21 | 3.32 µM (active) | –
2 | CCN1C(=O)N2Cc3cc(OC)cc(OC)c3[C@@H](C)C=C2C12CCN(Cc1cc(C)cc(C)c1)CC2 | 20.9 µM (active) | –
3 | CCN1CCN(Cc2ccc(NC(=O)Nc3ccc(Oc4cc(NC)ncn4)cc3)cc2C(F)(F)F)CC1 | 7.42 µM (active) | –
4 | C[C@@H]1CC(=O)Nc2cccc(-c3cnn(C(C)(C)C)c3)c2N1 | – | inactive
5 | Cc1c(CN2CCC(Nc3ncnc4sc(CC(F)(F)F)cc34)CC2)ccc2c1cc(C#N)n2Cc1cn[nH]c1 | – | inactive
6 | CC(=O)c1cnc2ccc(-c3cc(Cl)c(O)c(Cl)c3)nc2c1NC1CCC(CN(C)C)CC1 (configuration not stated) | 0.191 µM (active) | –
7 | Cc1cn(CCN2CCN(c3ccccc3-c3cc(C#N)cc(C(=O)NCCCN4CCCC4)c3)CC2)c2ccccc12 | 7.42 µM (active) | –
8 | CN(C)C1CCN(C(=O)c2ccc(NC(=O)Nc3ccc(-c4nc(N5CCOCC5)nc(N5CCOCC5)n4)cc3)cc2)CC1 | 0.742 µM (active) | –
9 | C=C1C(=O)O[C@@H]2[C@H]3C(C)=CC[C@@]34O[C@@]4(C)CC[C@@H]12 | 20.9 µM (active) | –
10 | O=C(CCCc1ccc2cccnc2n1)NCc1cc(-c2ccc(F)c(C(F)(F)F)c2)no1 | – | inactive
11 | Cc1ccc(S(=O)(=O)Nc2cc(-c3ccc(C#N)s3)ccc2C)cc1 | 0.0661 µM (active) | –
12 | COc1cc(OC)c(/C=C/S(=O)(=O)Cc2ccc(OC)c(OP(=O)(O)O)c2)c(OC)c1 | 0.0742 µM (active) | –

— PubChem BioAssay
